Data as given in PubChem BioAssay (Tox21).
“And” between values parts separate entries of the source, which are not always exact repeats. Equal values may be shown once. Results filed as inconclusive are left out. Where a call stands in place of a potency, no number is given. A structure can be active in one record and inactive in another. The source made the active and inactive calls. Unless noted, calls follow the shape of the dose curve; as a rule, active = well fitted curve in the direction sought with a large enough effect in the repeat runs; inconclusive = weak or mixed curves; inactive = no such curve, though single readings can be large; an effect the other way counts as inactive or inconclusive.

Key:
[1] = qHTS assay to identify small molecule antagonists of the glucocorticoid receptor (GR) signaling pathway - cell viability counter screen (AID 720693); also: nearly all actives have a fitted effect of over 55% in size
[2] = qHTS assay for identifying genotoxic compounds that show differential cytotoxicity against isogenic chicken DT40 cell lines with known DNA damage response pathways - Rev3 mutant cell line (AID 743014); also: nearly all actives have a fitted effect of over 55% in size; also: potency is read from the fitted curve at half-maximal effect
[3] = qHTS assay for identifying genotoxic compounds that show differential cytotoxicity against isogenic chicken DT40 cell lines with known DNA damage response pathways - Rad54/Ku70 mutant cell line (AID 743015); also: nearly all actives have a fitted effect of over 60% in size; also: potency is read from the fitted curve at half-maximal effect
[4] = target: Androgen receptor (Homo sapiens) (UniProt P10275); experiment: qHTS assay to identify small molecule agonists of the androgen receptor (AR) signaling pathway (AID 743036; active = well fitted activation curve with a large enough effect in the signal ratio in the repeat runs, with a control signal flat, not every such curve was filed as active; the % refers to the signal ratio)
Method in brief: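 Cell-based FRET reporter assay: HEK293 line with a UAS-beta-lactamase construct, compounds added in DMSO, 16 h exposure at 37C, then 2 h substrate step at room temperature and fluorescence intensity read.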

[5] = target: Androgen receptor (Homo sapiens) (UniProt P10275); experiment: qHTS assay to identify small molecule agonists of the androgen receptor (AR) signaling pathway using the MDA cell line (AID 743040; also: nearly all actives have a fitted effect of over 20% in size)
Method in brief: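 MDA-kb2 breast carcinoma cells stably carrying an MMTV-driven luciferase reporter (AR- and GR-responsive) were seeded and held 5 h at 37C, 0% CO2, then exposed to compounds in DMSO for 16 h. Luminescence was read 30 min after ONE-Glo addition.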

[6] = target: Androgen receptor (Homo sapiens) (UniProt P10275); experiment: qHTS assay to identify small molecule antagonists of the androgen receptor (AR) signaling pathway using the MDA cell line (AID 743042; also: nearly all actives have a fitted effect of over 55% in size; also: potency is read from the fitted curve at half-maximal effect)
Method in brief: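 MDA-kb2 cells (human breast carcinoma, stably carrying an MMTV-luciferase reporter responsive to AR and GR) were plated at 3,000 cells/well and preincubated 5 hr at 37C, then given compound plus R1881 agonist for 16 h. ONE-Glo luminescence was read.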

[7] = qHTS assay to identify small molecule antagonists of the thyroid receptor (TR) signaling pathway - cell viability counter screen (AID 743064); also: nearly all actives have a fitted effect of over 50% in size; also: potency is read from the fitted curve at half-maximal effect
Method in brief: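 In rat pituitary GH3.TRE-Luc reporter cells co-exposed to compound and 1 nM T3 for 23.5 h, cytotoxicity was assessed with CellTiter-Fluor in the same wells, read by fluorescence.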

[8] = qHTS assay for identifying genotoxic compounds that show differential cytotoxicity against isogenic chicken DT40 cell lines with known DNA damage response pathways - wild type cell line (AID 743012); also: nearly all actives have a fitted effect of over 60% in size; also: potency is read from the fitted curve at half-maximal effect
Method in brief: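 Cells (DT40 wild type, 300/well) are treated with DMSO-dissolved compounds after a ~0.5 h pre-incubation and kept 40 h at 37 C/5% CO2. Viability is then measured by CellTiter-Glo luminescence following 30 min at room temperature.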

[9] = qHTS assay to identify small molecule antagonists of the androgen receptor (AR) signaling pathway - cell viability counter screen (AID 743033; also: nearly all actives have a fitted effect of over 45% in size; also: potency is read from the fitted curve at half-maximal effect)
[10] = qHTS assay to identify small molecule antagonists of the androgen receptor (AR) signaling pathway using the MDA cell line - cell viability counter screen (AID 743041; also: nearly all actives have a fitted effect of over 45% in size)
Method in brief: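 MDA-kb2 AR-luc human breast carcinoma cells (MMTV-luciferase, AR/GR responsive) were treated with compounds plus R1881 agonist for 16 h at 37 °C. Viability was read as CellTiter-Fluor fluorescence in the same wells as the reporter assay.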

Chain of Androgen receptor (Homo sapiens) (P10275 whole entry, looked up): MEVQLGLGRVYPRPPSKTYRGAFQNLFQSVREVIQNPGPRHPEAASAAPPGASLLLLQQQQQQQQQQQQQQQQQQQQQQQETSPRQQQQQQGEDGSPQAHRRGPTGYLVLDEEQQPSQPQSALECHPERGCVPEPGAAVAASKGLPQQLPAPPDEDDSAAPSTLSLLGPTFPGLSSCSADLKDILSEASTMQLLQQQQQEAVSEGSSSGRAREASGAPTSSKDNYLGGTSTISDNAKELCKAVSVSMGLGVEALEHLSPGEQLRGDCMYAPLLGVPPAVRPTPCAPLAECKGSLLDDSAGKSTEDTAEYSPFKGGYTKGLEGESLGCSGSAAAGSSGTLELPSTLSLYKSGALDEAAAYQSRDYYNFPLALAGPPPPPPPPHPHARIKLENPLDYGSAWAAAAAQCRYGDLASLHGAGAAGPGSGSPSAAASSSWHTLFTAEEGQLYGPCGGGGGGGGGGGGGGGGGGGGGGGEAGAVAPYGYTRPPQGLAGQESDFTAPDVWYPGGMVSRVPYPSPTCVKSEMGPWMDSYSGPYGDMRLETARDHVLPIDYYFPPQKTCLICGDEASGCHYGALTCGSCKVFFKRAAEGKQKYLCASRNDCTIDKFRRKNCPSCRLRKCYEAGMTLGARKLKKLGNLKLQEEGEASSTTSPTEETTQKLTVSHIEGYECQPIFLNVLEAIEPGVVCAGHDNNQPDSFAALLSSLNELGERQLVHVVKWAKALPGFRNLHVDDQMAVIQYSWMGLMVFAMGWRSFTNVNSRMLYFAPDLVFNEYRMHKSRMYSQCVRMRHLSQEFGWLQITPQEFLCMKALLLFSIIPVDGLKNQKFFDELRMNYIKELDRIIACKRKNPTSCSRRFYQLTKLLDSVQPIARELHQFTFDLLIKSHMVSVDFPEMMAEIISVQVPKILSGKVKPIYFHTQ

Row | Structure (SMILES) | Potency [1] | Potency [2] | Potency [3] | outcome [4] | outcome [5] | Potency [6] | Potency [7] | Potency [8] | Potency [9] | Potency [10]
1 | CCOC1Oc2ccc(OS(C)(=O)=O)cc2C1(C)C (stereo not drawn) | inactive | 27.1 µM (active) | 54 µM (active) | inactive | inactive | 60.6 µM (active) | inactive |  |  | 
2 | O=C(Cl)OCc1ccccc1 |  | inactive | inactive |  |  |  |  | inactive | inactive | inactive
3 | CCCCCCCCSC(=O)Oc1cc(Cl)nnc1-c1ccccc1 | inactive |  |  |  |  |  | inactive | 54.5 µM (active) | inactive | inactive
4 | CCN[C@@H](C)Cc1cccc(C(F)(F)F)c1 | inactive |  | 21.3 µM (active) |  |  |  | inactive |  | inactive | inactive
5 | OP(O)c1ccccc1 |  | inactive | inactive | inactive | inactive | inactive | inactive | inactive | inactive | inactive
6 | CCOC(=O)c1ncn2c1CN(C)C(=O)c1c(I)cccc1-2 | inactive | inactive |  |  |  |  | inactive |  | inactive | inactive
7 | CCN[C@@H](C)Cc1ccccc1 | inactive |  |  | inactive | inactive | inactive | inactive | inactive | inactive | inactive
8 | NNCc1ccccc1 |  | inactive | inactive |  |  |  | inactive | inactive | inactive | inactive
9 | O=C(Cl)C(Cl)Cl |  | inactive | inactive |  |  |  |  | inactive | inactive | 
10 | CC1=C2[C@H]3OC(=O)[C@@H](C)[C@@H]3CC[C@@]2(C)C=CC1=O |  |  | inactive |  |  |  | inactive | inactive | inactive | 
11 | C[C@H]1CCCC(=O)CCC/C=C/c2cc(O)cc(O)c2C(=O)O1 |  |  | 16.6 µM (active) and 17.8 µM (active) | inactive | inactive | 52.5 µM (active) | 23.4 µM (active) and 20 µM (active) | 20.9 µM (active) and 20 µM (active) | 42.1 µM (active) | inactive
12 | CCNc1nc(Cl)nc(NC(C)(C)C)n1 |  | inactive |  | inactive | inactive | inactive |  | inactive | inactive | inactive
13 | CCCCS(=O)(=O)Cl |  |  | inactive |  |  |  | inactive |  | inactive | inactive
14 | C=C1CC[C@@]2(O)[C@H]3Cc4ccc(O)c5c4[C@@]2(CCN3CC2CC2)[C@H]1O5 |  |  | inactive |  |  |  | inactive | inactive | inactive | 
15 | CCOC(=O)Nc1cccc(OC(=O)Nc2ccccc2)c1 |  |  | inactive |  |  |  | inactive | inactive | inactive | inactive
16 | O=C(Cl)C(Cl)(Cl)Cl |  |  | inactive |  |  |  |  | inactive | inactive | inactive

Row | Structure (SMILES) | Potency [1] | Potency [2] | Potency [3] | outcome [4] | outcome [5] | Potency [6] | Potency [7] | Potency [8] | Potency [9] | Potency [10]
17 | OCC(Cl)CCl (stereo not drawn) |  |  | inactive |  |  |  | inactive | inactive | inactive | inactive
18 | COC(=O)c1ccc(CBr)cc1 |  |  | inactive | inactive | inactive | inactive | inactive | inactive | inactive | inactive
19 | C/C(=N\NC(=O)Nc1cc(F)cc(F)c1)c1ncccc1C(=O)O |  |  | inactive |  |  |  | inactive | inactive | inactive | 
20 | CCCC(C)(COC(N)=O)COC(N)=O |  | inactive | inactive |  |  |  | inactive | inactive | inactive | inactive
21 | Cc1ccc(Cl)c(O)c1 |  | inactive | inactive |  |  |  | inactive | inactive | inactive | inactive
22 | O=C1C2CC=CCC2C(=O)N1SC(Cl)(Cl)Cl (stereo not drawn) |  | 531 nM (active) and 683 nM (active) and 107 nM (active) | 596 nM (active) and 2.42 µM (active) and 135 nM (active) |  |  |  | 6.68 µM (active) and 2.39 µM (active) | 473 nM (active) and 6.83 µM (active) and 120 nM (active) | inactive and 3.41 µM (active) | 
23 | N=C(N)[Se] |  | 2.44 µM (active) | 2.44 µM (active) |  |  |  | inactive | 4.87 µM (active) | inactive | inactive
24 | CCCOC(=O)Cc1ccc(OCC(=O)N(CC)CC)c(OC)c1 |  |  | inactive |  |  |  | inactive |  | inactive | inactive
25 | CC[C@@H](CO)NC(=O)[C@@H]1C=C2c3cccc4c3c(cn4C)C[C@H]2N(C)C1 |  |  |  |  |  |  | inactive | 13.3 µM (active) | inactive | inactive
26 | CON(C)C(=O)Nc1ccc(Br)c(Cl)c1 |  | 61.1 µM (active) |  |  |  |  |  |  | inactive | 
27 | COC1=CC(=O)O[C@@H](/C=C/c2ccccc2)C1 |  |  | inactive |  |  |  |  | inactive | inactive | 
28 | CCOC(=O)C(Cl)Cc1cc(-n2nc(C)n(C(F)F)c2=O)c(F)cc1Cl (stereo not drawn) |  |  | 54.5 µM (active) |  |  |  | inactive | 54.5 µM (active) | inactive | inactive
29 | NCCOS(=O)(=O)O |  |  | inactive |  |  |  | inactive | inactive | inactive | inactive
30 | CN=CNc1ccc(C)cc1C |  |  | inactive |  |  |  | inactive | inactive | inactive | inactive
31 | C=CCCC#N |  | inactive | inactive |  |  |  | inactive | inactive | inactive | 
